Test results as given in PubChem BioAssay AID1347146 (National Center for Advancing Translational Sciences (NCATS), 2019).
Inconclusive results are not listed. Values without a mark were called inactive. The source made the active and inactive calls. Calls come from the whole dose curve; as a rule, active = well fitted inhibition curve with a large enough effect; inconclusive = small, poorly fitted or top-dose-only effect; inactive = no such curve, though single readings can be large or run the other way.

Target: Nicotinamide N-methyltransferase (Homo sapiens) (UniProt P40261)
Experiment: qHTS Assay for Inhibitors of N-terminal methyltransferase 1 (NTMT1): NNMT MTaseGlo counterscreen assay;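 for activity change, negative = inhibition: plate controls were DMSO without inhibitor for no effect and no-enzyme control for full effect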
Details: NNMT enzyme, MTase-Glo luminescence counterscreen; series mostly up to 57.1 µM; activity change, negative = inhibition: at the top concentration
Outline: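 Luminescent MTase-Glo read-out of SAH from nicotinamide methylation: 1 µM nicotinamide, 100 µM SAM, 125 nM NNMT, 30 min RT after ~15 min compound preincubation. Values normalized to no-enzyme/DMSO controls, Hill-fitted.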
Potency is the fitted concentration of half-maximal effect.

Nicotinamide N-methyltransferase (Homo sapiens), sequence (P40261 whole entry, looked up): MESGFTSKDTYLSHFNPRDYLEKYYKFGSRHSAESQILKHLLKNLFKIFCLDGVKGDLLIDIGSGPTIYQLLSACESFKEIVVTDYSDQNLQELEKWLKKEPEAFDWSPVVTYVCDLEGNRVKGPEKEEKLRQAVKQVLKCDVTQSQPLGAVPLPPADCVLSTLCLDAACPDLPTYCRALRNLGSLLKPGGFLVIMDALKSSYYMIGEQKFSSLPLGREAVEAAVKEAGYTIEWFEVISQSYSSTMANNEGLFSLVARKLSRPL

Row | Compound | Potency | activity change, negative = inhibition
1 | Cc1ccc(O)c(N=Nc2ccccc2)n1 | 14.1 µM (active) | 
2 | N#C/C(=C\c1ccc(O)c(O)c1)C(=O)c1ccc(O)c(O)c1 |  | -6.84%
3 | COc1cc2c(NC3CCN(C(C)C)CC3)nc(N3CCC(F)(F)CC3)nc2cc1OCCCN1CCCCC1 |  | -5.35%
4 | Nc1ncnc2c1ncn2[C@@H]1O[C@H](CO)[C@@H](O)[C@H]1O | inactive | 
5 | CCN(CC)C(C)CN1c2ccccc2Sc2ccccc21 (configuration not stated) |  | -2.39%
6 | CC(CN1c2ccccc2Sc2ccccc21)N(C)C (configuration not stated) |  | 98.6%
7 | O=Nc1ccc2oc(=O)ccc2c1 |  | -8.49%
8 | C[C@](Cc1ccc(O)c(O)c1)(NN)C(=O)O |  | -14.1%
9 | N[C@@H](Cc1c[nH]c2ccc(O)cc12)C(=O)O | inactive | 
10 | NCC(O)C1CCCCCCC1 (configuration not stated) |  | -15.3%
11 | OCCNc1ncnc2c1ncn2[C@@H]1O[C@@H](CO)[C@H](O)[C@@H]1O |  | 31.2%
12 | CN=c1nc(-c2ccccc2)n(-c2ccccc2)s1 |  | -11.7%
13 | c1cc(CN2CCCCC2)cc(OCCCNc2nc3ccccc3s2)c1 |  | -18.2%
14 | CC(C)(C)c1ccc(S(=O)(=O)/C=C\C#N)cc1 | 11.2 µM (active) | 
15 | Cc1cc2nc3c(=O)[nH]c(=O)nc-3n(C[C@H](O)[C@H](O)[C@H](O)COP(=O)(O)OP(=O)(O)OC[C@H]3O[C@@H](n4cnc5c(N)ncnc54)[C@H](O)[C@H]3O)c2cc1C |  | 162% [at 28.5 µM]
16 | N=C(N)c1ccc(OCCCCCOc2ccc(C(=N)N)cc2)cc1 (tested in a mixture with another compound) |  | -16.6%
17 | c1ccc(CN2CCC3(CCCc4ccccc43)CC2)cc1 |  | -10.1%
18 | COc1cc(CNC(=O)CCCCCCC(C)C)ccc1O |  | -12.2%
19 | CC(C)NC[C@H](O)c1ccc(O)c(O)c1 | inactive | 

Row | Compound | Potency | activity change, negative = inhibition
20 | C=CCN1CCc2c(cc(O)c(O)c2Br)[C@@H](c2ccccc2)C1 |  | -16.5%
21 | Cc1cccc(C2CN(C)CCc3c2cc(O)c(O)c3Cl)c1 (configuration not stated) |  | -16.8%
22 | OCCN1CCN(CC/C=C2/c3ccccc3Sc3ccc(C(F)(F)F)cc32)CC1 |  | -10.3%
23 | NC(Cc1c[nH]c2ccc(O)cc12)C(=O)O (configuration not stated) |  | -8.98%
24 | CCC(CC)n1ccc2c(C(=O)NCc3c(C)cc(C)[nH]c3=O)cc(C#N)cc21 |  | -10.6%
25 | CCn1nc(C(=O)O)c(=O)c2cc3c(cc21)OCO3 |  | -3.83%
26 | N=c1c[n+](N2CCOCC2)[n-]o1 |  | -13.7%
27 | Cc1nn(-c2ccccc2)c(C)c1/C=N/N1CCN(Cc2ccccc2)CC1 |  | -7.51%
28 | OC[C@H]1O[C@@H](n2cnc3c(NCc4ccco4)ncnc32)[C@H](O)[C@@H]1O |  | 48.5%
29 | Cc1[nH]c(=O)c(C#N)cc1-c1ccc2nccn2c1 |  | -11.5%
30 | CC[N+](CC)(CC)CCOc1cccc(OCC[N+](CC)(CC)CC)c1OCC[N+](CC)(CC)CC |  | -11.5%
31 | O=C1NC(=O)C(c2ccccc2[N+](=O)[O-])=C1Nc1ccc(O)c(Cl)c1 |  | -29.5%
32 | COc1cc(/C=C(\C#N)C(=O)c2ccc(O)c(O)c2)cc(I)c1O |  | -14.5%
33 | Nc1[nH]c(=O)nc2c1ncn2C1OC(CO)C(O)C1O (configuration not stated) |  | -17%
34 | O=c1cc(-c2ccccc2)oc2c(O)c(O)ccc12 |  | -17.4%
35 | COc1ccccc1CNCCCCCCNCCCCCCCCNCCCCCCNCc1ccccc1OC |  | -15.9%
36 | COc1cc2nc(N3CCCN(C)CC3)nc(NC3CCNCC3)c2cc1OC |  | -5.53%
37 | Nc1nc(Nc2ccccc2)nc2c1ncn2[C@@H]1O[C@H](CO)[C@@H](O)[C@H]1O |  | -12%
